The subject of one assay is Klebsiella pneumoniae. Particulars: Concentration 32 ug.mL-1, ASSAY_TEST Inhibition of Bacterial Growth, detection method Absorption (OD600), MEDIA CAMHB, plate type 384well, NBS, CORNING #3640, time 18 hr.
The next assay relates to Candida albicans. Particulars: 32 ug/mL.
In the next assay the test system is Cryptococcus neoformans. The conditions noted are these: Concentration 32 ug.mL-1, ASSAY_TEST Inhibition of Fungal Growth, detection method Resazurin, Absorption (OD600-OD570), plate type 384well, NBS, CORNING #3640. (In general: The colour change of resazurin is a common sign of viable cells or microbes.)

“And” between values parts separate entries of the source, which are not always exact repeats. Equal values may be shown once. Measured potencies and affinities stand elsewhere.

The Inhibition is the drop in the measured response relative to a control, in per cent.

Take `COc1ccc2cc(C3C(C(C)=O)=C(C)Oc4nc5c(c(N)c43)CCC5)c(Cl)nc2c1` (stereo not given): the figures for the Inhibition with Klebsiella pneumoniae, with Candida albicans and with Cryptococcus neoformans were 0.03%, 12.4% and -0.43%, respectively.
On to `O=C(O)c1cc2ccccc2[nH]1` [INDOLE-2-CARBOXYLIC ACID], for which the Inhibition with Klebsiella pneumoniae is 1.67%; in the assay on Candida albicans, 26.2%; with Cryptococcus neoformans, -9.27%.
For the compound `O=C(Cc1c[nH]c2ccccc12)NNCCc1ccccc1`, the values for the Inhibition with Klebsiella pneumoniae, with Candida albicans and with Cryptococcus neoformans were 0.81%, 1.99% and -0.59%, respectively.
`CN(C)c1ccc(C(=NNC(=O)c2cc3ccccc3[nH]2)c2ccc(N(C)C)cc2)cc1`: the Inhibition with Klebsiella pneumoniae was -1.36%; in the assay on Candida albicans it was -0.9%; in the assay with Cryptococcus neoformans, -8.51%.
For `Cl.ClCCCN1CCCC1`, the Inhibition is 2.47% in the assay with Klebsiella pneumoniae, 8.26% in the assay with Candida albicans and -0.84% in the assay with Cryptococcus neoformans.
With `O=C(N[C@H]1CC[C@@H](Br)[C@@H](Br)C1)C(F)(F)F`, the values for the Inhibition in the assay on Klebsiella pneumoniae, with Candida albicans and with Cryptococcus neoformans were 11.37%, 9.4% and -47.65%, respectively.
Turning to `Cc1nc(NO)c2c(C)nn(-c3ccccc3)c2n1`, the Inhibition with Klebsiella pneumoniae was 17.6%; in the assay on Candida albicans, 0.21%; in the assay on Cryptococcus neoformans, -3.47%.
Turning to `Cl.Nc1c2c(nc3c1C(c1c(Cl)cccc1Cl)c1ccc4ccccc4c1O3)CCCC2` (stereo not given), the Inhibition was 3.98% in the assay with Klebsiella pneumoniae, -1.11% in the assay with Candida albicans and -3.69% in the assay on Cryptococcus neoformans.
Turning to `N#Cc1cc(C#N)c(NCCO)nc1N`, the Inhibition in the assay with Klebsiella pneumoniae was 12.5%; in the assay on Candida albicans, 1.22%; with Cryptococcus neoformans, -17.78%.
In the case of `CCOC(=O)C1=C(C)OC(N)=C(C#N)C1c1ccc([N+](=O)[O-])cc1` (stereo not given), the Inhibition in the assay with Klebsiella pneumoniae was 12.45%; in the assay with Candida albicans, -0.07%; in the assay with Cryptococcus neoformans it was -64.89%.
As to `C#CCNC.O=C(O)C(=O)O`, the Inhibition in the assay on Klebsiella pneumoniae was 9.05%; in the assay with Candida albicans, 4.18%; in the assay with Cryptococcus neoformans it was -8.52%.
As for `COC1=C(C#N)CC(C)C(=O)N1` (stereo not given), the Inhibition in the assay on Klebsiella pneumoniae was 6.94%; with Candida albicans, 1.01%; in the assay on Cryptococcus neoformans, -33.52%.
On to `C#CCN(C)c1nc(NCCC2CCN(Cc3ccccc3)CC2)c(C#N)cc1C#N.Cl`, for which the Inhibition is 3.63% in the assay on Klebsiella pneumoniae, -0.31% in the assay on Candida albicans and 0.75% in the assay with Cryptococcus neoformans.
In the case of `COc1ccc2cc(C3C4=C(CC(C)(C)CC4=O)Oc4nc5c(c(N)c43)CCCCC5)c(Cl)nc2c1` (stereo not given), the Inhibition in the assay on Klebsiella pneumoniae is 4.86%; with Candida albicans it was 23%; in the assay on Cryptococcus neoformans, -4.18%.
`CC#CCN(Cc1ccccc1)c1nc(N)c(C#N)cc1C#N`: the Inhibition is -9.03% in the assay on Klebsiella pneumoniae, 3.48% in the assay with Candida albicans and -21.6% in the assay with Cryptococcus neoformans.
As to `Cl.Nc1c2c(nc3c1C(c1ccccc1)c1c(ccc4ccccc14)O3)CCCC2` (stereo not given), the Inhibition with Klebsiella pneumoniae is 8.19%; with Candida albicans, 1.33%; in the assay with Cryptococcus neoformans it was -0.7%.
For the compound `COc1ccc(C=C2N=C(c3ccccc3)OC2=O)cc1`, the Inhibition in the assay with Klebsiella pneumoniae is 13.35%; in the assay on Candida albicans, 0.77%; in the assay on Cryptococcus neoformans it was -7.5%.
In the case of `O=C1SC(SCc2ccccc2)=NC1=Cc1cccc(OCc2ccccc2)c1`, the Inhibition in the assay on Klebsiella pneumoniae is -15.18%; in the assay on Candida albicans it was 0.84%; with Cryptococcus neoformans it was -8.61%.
In the case of `Cl.OCCCC1CCNCC1`, the Inhibition in the assay with Klebsiella pneumoniae is 3.57%; in the assay with Candida albicans, 1.52%; in the assay on Cryptococcus neoformans it was -1.05%.
In the case of `N#Cc1cc(C#N)c(NC2CCN(Cc3ccccc3)CC2)nc1N`, the Inhibition in the assay with Klebsiella pneumoniae (32 ug/mL) is 9.31% and 4.29%; in the assay on Candida albicans, 1.61% and 2.76%; in the assay on Cryptococcus neoformans (32 ug/mL) it was -42.03% and -48.76%.
As for `C#CCNc1nc(NCCCCC2CCN(Cc3ccccc3)CC2)c(C#N)cc1C#N`, the Inhibition in the assay with Klebsiella pneumoniae was -10.59%; in the assay with Candida albicans it was 4.43%; in the assay on Cryptococcus neoformans, -10.91%.
As for `CCOC(=O)C1=C(C)Nc2nc3c(c(N)c2C1c1ccc([N+](=O)[O-])cc1)CCCC3.Cl` (stereo not given), the Inhibition with Klebsiella pneumoniae was 18.29%; in the assay with Candida albicans it was 1.72%; in the assay with Cryptococcus neoformans it was -58.17%.
For `Cn1c(CNNC(=O)Cc2cccc3ccccc23)cc2ccccc21`, the Inhibition is 2.56% with Klebsiella pneumoniae, -0.25% in the assay with Candida albicans and -2.04% in the assay with Cryptococcus neoformans.
On to `COc1nc2nc3c(c(N)c2cc1C#N)CN(Cc1ccccc1)CC3`, for which the Inhibition in the assay with Klebsiella pneumoniae was 8.31%; in the assay on Candida albicans it was 1.24%; in the assay with Cryptococcus neoformans it was -69.67%.
Consider `Cc1nn(-c2ccccc2)c2ncnc(NCc3ccccc3)c12`, for which the Inhibition with Klebsiella pneumoniae was 6.27%; with Candida albicans, -0.21%; with Cryptococcus neoformans it was -3.05%.
Consider `COc1ccc(C2c3c(ccc4ccccc34)OC(=NBr)C2(Br)C#N)cc1` (stereo not given), for which the figures for the Inhibition in the assay on Klebsiella pneumoniae, with Candida albicans and in the assay on Cryptococcus neoformans were 26.17%, 10.1% and -63.65%, respectively.
For `C#CCN(C)c1nc(OC)c(C#N)c(-c2ccccc2)c1C#N`, in that order: 15.23%, 4.58% and -56.39%.
Regarding `O=C(Cc1ccccc1)N/N=C/c1c[nH]c2ccccc12`, the results for the Inhibition in the assay with Klebsiella pneumoniae, in the assay on Candida albicans and in the assay on Cryptococcus neoformans were 20.21%, 3.09% and -2.34%, respectively.
Taken in the same sequence, the figures for `N#CC1=C(N)NC(=O)CC1c1ccccc1` (stereo not given) were 22.17%, 1.7% and -51.84%.
For `CCOC(=O)C1=C(C)OC(N)=C(C#N)C1c1ccc(OC)cc1` (stereo not given), in that order: 14.63%, 2.59% and -5.46%.

Source of the values: ChEMBL document CHEMBL4513135, “CO-ADD screening of IQOG CSIS (Spain) compounds”.
